Common to all, as to experiment: yeast three-hybrid, YBZ-1, SC-Leu-His + 0.5 mM 3-AT, 4 days
Common to all, as to settings: tags: N-Gal4 AD-HA kept; label: inside an RPR1-promoter hybrid RNA with tandem MS2 sites; ssRNA

One experiment has as its target PUM1 PUF domain R5-KHL (Homo sapiens, UniProt Q14671 828-1176, C1007K;R1008H;Q1011L). A digest of the protocol:
(§1)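 Matching RNA elements and Pumilio-1 PUF domain libraries, randomized at the three base-contacting residues of every repeat, were co-expressed from a centromeric plasmid in strain YBZ-1 (LexA–MS2 coat fusion, HIS3 reporter). The repeat regions were PCR-amplified and Illumina-sequenced from cells grown four days on SC-Leu (input) or SC-Leu-His + 0.5 mM 3-AT (selection). The interaction score is the log change in variant frequency from input to selection. It is computed in log2, with a pseudocount of 1 for absent variants.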

The target of a further experiment is T1, PUM1 PUF domain R6-KWR (Homo sapiens, UniProt Q14671 828-1176, N1043K;Y1044W;Q1047R).
T1 sequence: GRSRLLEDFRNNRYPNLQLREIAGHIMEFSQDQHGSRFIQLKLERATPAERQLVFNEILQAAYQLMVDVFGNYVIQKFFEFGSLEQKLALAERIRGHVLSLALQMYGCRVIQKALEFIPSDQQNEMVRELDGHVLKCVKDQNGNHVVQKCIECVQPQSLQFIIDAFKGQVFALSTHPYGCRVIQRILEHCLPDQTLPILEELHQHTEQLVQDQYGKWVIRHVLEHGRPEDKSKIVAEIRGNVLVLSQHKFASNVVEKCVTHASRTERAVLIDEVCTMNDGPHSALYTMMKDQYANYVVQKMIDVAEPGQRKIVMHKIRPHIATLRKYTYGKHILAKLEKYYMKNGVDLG
A digest of the protocol:
as §1

The next experiment addresses PUM1 PUF domain R7-QRD (Homo sapiens, UniProt Q14671 828-1176, S1079Q;N1080R;E1083D). A digest of the protocol:
as §1

For a further experiment, the target named is T2, PUM1 PUF domain R6-LWV (Homo sapiens, UniProt Q14671 828-1176, N1043L;Y1044W;Q1047V).
T2 sequence: T1 sequence with K216L, R220V
An outline of the steps:
as §1

For a further experiment, the target named is PUM1 PUF domain R3-GWI (Homo sapiens, UniProt Q14671 828-1176, C935G;R936W;Q939I). A digest of the protocol: as §1
For another experiment, the target named is PUM1 PUF domain R5-MSR (Homo sapiens, UniProt Q14671 828-1176, C1007M;R1008S;Q1011R). A digest of the protocol:
as §1

The target of a further experiment is PUM1 PUF domain R3-VNE (Homo sapiens, UniProt Q14671 828-1176, C935V;R936N;Q939E). A digest of the protocol:
as §1

In the next experiment the target is PUM1 PUF domain R8-RKR (Homo sapiens, UniProt Q14671 828-1176, N1122R;Y1123K;Q1126R). A digest of the protocol:
as §1

The target in another experiment is PUM1 PUF domain R3-LYS (Homo sapiens, UniProt Q14671 828-1176, C935L;R936Y;Q939S). An outline of the steps:
as §1

The next experiment has as its target PUM1 PUF domain R1-KWE (Homo sapiens, UniProt Q14671 828-1176, S863K;R864W;Q867E). An outline of the steps: as §1
The next experiment concerns the target PUM1 PUF domain R3-RQG (Homo sapiens, UniProt Q14671 828-1176, C935R;R936Q;Q939G). An outline of the steps: as §1
In another experiment the target is PUM1 PUF domain R3-QPE (Homo sapiens, UniProt Q14671 828-1176, C935Q;R936P;Q939E). A digest of the protocol:
as §1

In the next experiment the target is T3, PUM1 PUF domain R6-QWM (Homo sapiens, UniProt Q14671 828-1176, N1043Q;Y1044W;Q1047M).
T3 sequence: T1 sequence with K216Q, R220M
An outline of the steps: as §1

Another experiment deals with PUM1 PUF domain R2-KLQ (Homo sapiens, UniProt Q14671 828-1176, N899K;Y900L). A digest of the protocol:
as §1

For another experiment, the target named is PUM1 PUF domain R4-DYN (Homo sapiens, UniProt Q14671 828-1176, N971D;H972Y;Q975N). A digest of the protocol: as §1
For a further experiment, the target named is PUM1 PUF domain R5-RMK (Homo sapiens, UniProt Q14671 828-1176, C1007R;R1008M;Q1011K). A digest of the protocol:
as §1

The next experiment addresses T4, PUM1 PUF domain R6-SHE (Homo sapiens, UniProt Q14671 828-1176, N1043S;Y1044H;Q1047E).
T4 sequence: T1 sequence with K216S, W217H, R220E
An outline of the steps: as §1

The next experiment has as its target PUM1 PUF domain R1-RMT (Homo sapiens, UniProt Q14671 828-1176, S863R;R864M;Q867T). A digest of the protocol:
as §1

Results on 13 sequences are retold here after PMC8384837, “Expanding the binding specificity for RNA recognition by a PUF domain”.

Positions count from the first letter of the chain named.

“GGCUAGAACUAGUGGAUCCCCCGGCGCCCGGCGGCUCGAGCCCGGGUAAGUGUUAAUAGUCUGCAUGCCGCCGGGCGCCAUGCCUGCAGGUCGACUCUAGAAAACAUG”: the binding signal with PUM1 PUF domain R5-KHL was 5.83 log2 enrichment (interaction score).

In the case of “GGCUAGAACUAGUGGAUCCCCCGGCGCCCGGCGGCUCGAGCCCGGGUAAGUGUAAAUAGUCUGCAUGCCGCCGGGCGCCAUGCCUGCAGGUCGACUCUAGAAAACAUG”, the binding signal with PUM1 PUF domain R6-KWR was 6.69 log2 enrichment (interaction score); with PUM1 PUF domain R7-QRD, 2.72 log2 enrichment (interaction score); with PUM1 PUF domain R6-LWV, 3.67 log2 enrichment (interaction score); with PUM1 PUF domain R3-GWI it was 2.68 log2 enrichment (interaction score); with PUM1 PUF domain R5-MSR, 1 log2 enrichment (interaction score); with PUM1 PUF domain R3-VNE it was 3.16 log2 enrichment (interaction score). The binding signal with PUM1 PUF domain R8-RKR is 3.9 log2 enrichment (interaction score); with PUM1 PUF domain R3-LYS it was 4.77 log2 enrichment (interaction score). As to “GGCUAGAACUAGUGGAUCCCCCGGCGCCCGGCGGCUCGAGCCCGGGUAAGUGUAAAUCGUCUGCAUGCCGCCGGGCGCCAUGCCUGCAGGUCGACUCUAGAAAACAUG”, the binding signal in the experiment with PUM1 PUF domain R1-KWE was 4.74 log2 enrichment (interaction score). On to “GGCUAGAACUAGUGGAUCCCCCGGCGCCCGGCGGCUCGAGCCCGGGUAAGUGUAAUUAGUCUGCAUGCCGCCGGGCGCCAUGCCUGCAGGUCGACUCUAGAAAACAUG”, for which the binding signal in the experiment with PUM1 PUF domain R3-RQG was 4.14 log2 enrichment (interaction score); with PUM1 PUF domain R3-QPE it was 2.87 log2 enrichment (interaction score); with PUM1 PUF domain R3-LYS, 5.78 log2 enrichment (interaction score).

With “GGCUAGAACUAGUGGAUCCCCCGGCGCCCGGCGGCUCGAGCCCGGGUAAGUGAAAAUAGUCUGCAUGCCGCCGGGCGCCAUGCCUGCAGGUCGACUCUAGAAAACAUG”, the binding signal is 2.8 log2 enrichment (interaction score) with PUM1 PUF domain R6-LWV and 4.68 log2 enrichment (interaction score) with PUM1 PUF domain R6-QWM. As for “GGCUAGAACUAGUGGAUCCCCCGGCGCCCGGCGGCUCGAGCCCGGGUAAGUGUAAAGAGUCUGCAUGCCGCCGGGCGCCAUGCCUGCAGGUCGACUCUAGAAAACAUG”, the binding signal in the experiment with PUM1 PUF domain R2-KLQ is 3.21 log2 enrichment (interaction score). Take “GGCUAGAACUAGUGGAUCCCCCGGCGCCCGGCGGCUCGAGCCCGGGUAAGUGUAUAUAGUCUGCAUGCCGCCGGGCGCCAUGCCUGCAGGUCGACUCUAGAAAACAUG”: the binding signal with PUM1 PUF domain R4-DYN is 5.22 log2 enrichment (interaction score). In the case of “GGCUAGAACUAGUGGAUCCCCCGGCGCCCGGCGGCUCGAGCCCGGGUAAGUGUCAAUAGUCUGCAUGCCGCCGGGCGCCAUGCCUGCAGGUCGACUCUAGAAAACAUG”, the values for the binding signal with PUM1 PUF domain R5-MSR and with PUM1 PUF domain R5-RMK were 3.83 log2 enrichment (interaction score) and 2.87 log2 enrichment (interaction score), respectively. Take “GGCUAGAACUAGUGGAUCCCCCGGCGCCCGGCGGCUCGAGCCCGGGUAAGUGGAAAUAGUCUGCAUGCCGCCGGGCGCCAUGCCUGCAGGUCGACUCUAGAAAACAUG”: the binding signal with PUM1 PUF domain R6-SHE is 4.66 log2 enrichment (interaction score). “GGCUAGAACUAGUGGAUCCCCCGGCGCCCGGCGGCUCGAGCCCGGGUAAGUGUAAGUAGUCUGCAUGCCGCCGGGCGCCAUGCCUGCAGGUCGACUCUAGAAAACAUG”: the binding signal in the experiment with PUM1 PUF domain R3-VNE was 0.75 log2 enrichment (interaction score). In the case of “GGCUAGAACUAGUGGAUCCCCCGGCGCCCGGCGGCUCGAGCCCGGGUAAGUGUAAAUUGUCUGCAUGCCGCCGGGCGCCAUGCCUGCAGGUCGACUCUAGAAAACAUG”, in the experiment with PUM1 PUF domain R1-RMT, the binding signal was 3.66 log2 enrichment (interaction score).

With “GGCUAGAACUAGUGGAUCCCCCGGCGCCCGGCGGCUCGAGCCCGGGUAAGUGUAAAUGGUCUGCAUGCCGCCGGGCGCCAUGCCUGCAGGUCGACUCUAGAAAACAUG”, the binding signal with PUM1 PUF domain R1-RMT was 1.2 log2 enrichment (interaction score). Take “GGCUAGAACUAGUGGAUCCCCCGGCGCCCGGCGGCUCGAGCCCGGGUAAGCGUAAAUAGUCUGCAUGCCGCCGGGCGCCAUGCCUGCAGGUCGACUCUAGAAAACAUG”: in the experiment with PUM1 PUF domain R8-RKR, the binding signal was 5.43 log2 enrichment (interaction score).
